Results published in PubChem BioAssay AID1159580 (chemical genetic matrix, 2015).
In all, about 5,500 compounds went through this assay and about 2,000 (36%) were called active. Another 18% or so got no clear call; they are omitted. No stated cut-off is given here; in the data, active means normalized growth mostly below about 0.91 (no sharp cut-off); inconclusive means no clear call, values can overlap the other calls; inactive means mostly above about 0.92. The list shows a part of the results.

Test: chemical genetic growth profiling, strain panel (AID 1159580);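 further: tested at 20 µM; growth read once vehicle control cultures reached saturation at 30 °C; 1 = growth at the plate median or of vehicle wells; lower values mean less growth of the strain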
Conditions: growth OD

Measured: normalized growth

NC(=O)c1cc[n+](CC2=C(C(=O)O)N3C(=O)C(NC(=O)C(c4ccccc4)S(=O)(=O)[O-])C3SC2)cc1 (stereo not given)
inactive: S. cerevisiae deletion strains, locus YJR066W, strain TOR1, active compounds read low 1 | S. cerevisiae deletion strains, locus YKL009W, strain mrt4, active compounds read low 0.991 | S. cerevisiae deletion strains, locus YKL068W, active compounds read low 0.992 | S. cerevisiae deletion strains, locus YKL085W, strain MDH1 (second series), active compounds read low 0.987 | S. cerevisiae deletion strains, locus YKL085W, strain MDH1, active compounds read low 0.987 | S. cerevisiae deletion strains, locus YKL160W, strain elf1, active compounds read low 0.967 | S. cerevisiae deletion strains, locus YKL190W, strain CNB1, active compounds read low 0.996 | S. cerevisiae deletion strains, locus YKR001C, strain vps1, active compounds read low 0.993 | S. cerevisiae deletion strains, locus YKR026C, strain gcn3, active compounds read low 0.96 | S. cerevisiae deletion strains, locus YKR091W, strain srl3, active compounds read low 1.01 | S. cerevisiae deletion strains, locus YLL001W, strain dnm1, active compounds read low 0.961 | S. cerevisiae deletion strains, locus YLL026W, active compounds read low 0.999 | S. cerevisiae deletion strains, locus YLL041C, strain sdh2, active compounds read low 0.978 | S. cerevisiae deletion strains, locus YLR027C, strain aat2, active compounds read low 0.982 | S. cerevisiae deletion strains, locus YLR039C, strain RIC1, active compounds read low 0.986 | S. cerevisiae deletion strains, locus YLR058C, strain SHM2, active compounds read low 0.987 | S. cerevisiae deletion strains, locus YLR102C, strain apc9, active compounds read low 0.992 | S. cerevisiae deletion strains, locus YLR113W, strain HOG1, active compounds read low 1.09 | S. cerevisiae deletion strains, locus YLR221C, strain rsa3, active compounds read low 0.991 | S. cerevisiae deletion strains, locus YLR258W, strain gsy2, active compounds read low 1.01 | S. cerevisiae deletion strains, locus YLR262C, strain YPT6 (second series), active compounds read low 0.983 | S. cerevisiae deletion strains, locus YLR262C, strain YPT6, active compounds read low 0.945 | S. cerevisiae deletion strains, locus YLR268W, strain sec22, active compounds read low 0.981 | S. cerevisiae deletion strains, locus YLR320W, strain mms22, active compounds read low 1.01 | S. cerevisiae deletion strains, locus YLR330W, strain CHS5, active compounds read low 0.982 | S. cerevisiae deletion strains, locus YLR342W, strain FKS1 (second series), active compounds read low 0.959 | S. cerevisiae deletion strains, locus YLR342W, strain FKS1, active compounds read low 0.973 | S. cerevisiae deletion strains, locus YLR357W, strain rsc2, active compounds read low 0.965 | S. cerevisiae deletion strains, locus YLR370C, strain arc18, active compounds read low 1 | S. cerevisiae deletion strains, locus YLR371W, strain rom2, active compounds read low 0.987 | S. cerevisiae deletion strains, locus YLR384C, strain iki3, active compounds read low 0.984 | S. cerevisiae deletion strains, locus YLR418C, strain cdc73, active compounds read low 0.972 | S. cerevisiae deletion strains, locus YML016C, strain PPZ1, active compounds read low 0.982 | S. cerevisiae deletion strains, locus YML032C, strain rad52, active compounds read low 0.989 | S. cerevisiae deletion strains, locus YML120C, strain ndi1, active compounds read low 0.986 | S. cerevisiae deletion strains, locus YML124C, strain tub3, active compounds read low 0.982 | S. cerevisiae deletion strains, locus YMR058W, strain fet3, active compounds read low 0.998 | S. cerevisiae deletion strains, locus YMR078C, strain ctf18, active compounds read low 0.989 | S. cerevisiae deletion strains, locus YMR125W, strain sto1, active compounds read low 0.971 | S. cerevisiae deletion strains, locus YMR129W, active compounds read low 1.01 | S. cerevisiae deletion strains, locus YMR205C, strain PFK2, active compounds read low 1 | S. cerevisiae deletion strains, locus YMR223W, strain ubp8, active compounds read low 0.974 | S. cerevisiae deletion strains, locus YMR231W, strain pep5, active compounds read low 1 | S. cerevisiae deletion strains, locus YMR307W, strain GAS1, active compounds read low 0.883 | S. cerevisiae deletion strains, locus YNL067W, strain RPL9B, active compounds read low 1.02 | S. cerevisiae deletion strains, locus YNL071W, strain lat1, active compounds read low 1.01 | S. cerevisiae deletion strains, locus YNL153C, strain GIM3, active compounds read low 1.04 | S. cerevisiae deletion strains, locus YNL183C, strain NPR1, active compounds read low 0.999 | S. cerevisiae deletion strains, locus YNL209W, strain ssb2, active compounds read low 1.01 | S. cerevisiae deletion strains, locus YNL233W, strain BNI4, active compounds read low 1.01 | S. cerevisiae deletion strains, locus YNL248C, strain rpa49, active compounds read low 0.987 | S. cerevisiae deletion strains, locus YNL250W, strain rad50, active compounds read low 0.975 | S. cerevisiae deletion strains, locus YNL271C, strain bni1, active compounds read low 0.985 | S. cerevisiae deletion strains, locus YNL298W, strain CLA4, active compounds read low 0.988 | S. cerevisiae deletion strains, locus YNL307C, strain MCK1, active compounds read low 0.987 | S. cerevisiae deletion strains, locus YNL322C, strain KRE1 (second series), active compounds read low 0.994 | S. cerevisiae deletion strains, locus YNL322C, strain KRE1, active compounds read low 0.993 | S. cerevisiae deletion strains, locus YNR049C, strain mso1, active compounds read low 0.986 | S. cerevisiae deletion strains, locus YNR052C, strain pop2, active compounds read low 0.991 | S. cerevisiae deletion strains, locus YOL006C, strain TOP1, active compounds read low 1.02 | S. cerevisiae deletion strains, locus YOL012C, strain htz1 1.88 | S. cerevisiae deletion strains, locus YOL147C, strain pex11, active compounds read low 0.983 | S. cerevisiae deletion strains, locus YOR001W, strain rrp6, active compounds read low 0.985 | S. cerevisiae deletion strains, locus YOR061W, strain CKA2, active compounds read low 0.985 | S. cerevisiae deletion strains, locus YOR069W, strain VPS5, active compounds read low 0.987 | S. cerevisiae deletion strains, locus YOR070C, strain gyp1, active compounds read low 1.01 | S. cerevisiae deletion strains, locus YOR080W, strain dia2, active compounds read low 0.982 | S. cerevisiae deletion strains, locus YOR083W, strain WHI5, active compounds read low 0.985 | S. cerevisiae deletion strains, locus YOR106W, strain vam3, active compounds read low 0.992 | S. cerevisiae deletion strains, locus YOR136W, strain idh2, active compounds read low 0.998 | S. cerevisiae deletion strains, locus YOR144C, strain elg1, active compounds read low 0.991 | S. cerevisiae deletion strains, locus YOR184W, strain ser1, active compounds read low 0.98 | S. cerevisiae deletion strains, locus YOR231W, strain MKK1, active compounds read low 1.09 | S. cerevisiae deletion strains, locus YOR265W, strain rbl2, active compounds read low 1 | S. cerevisiae deletion strains, locus YOR270C, strain vph1, active compounds read low 0.93 | S. cerevisiae deletion strains, locus YOR290C, strain snf2, active compounds read low 0.998 | S. cerevisiae deletion strains, locus YOR316C, strain cot1, active compounds read low 0.994 | S. cerevisiae deletion strains, locus YPL051W, strain arl3, active compounds read low 0.987 | S. cerevisiae deletion strains, locus YPL055C, strain LGE1, active compounds read low 1.06 | S. cerevisiae deletion strains, locus YPL078C, strain atp4, active compounds read low 0.962 | S. cerevisiae deletion strains, locus YPL106C, strain sse1, active compounds read low 1.02 | S. cerevisiae deletion strains, locus YPL240C, strain hsp82, active compounds read low 0.987 | S. cerevisiae deletion strains, locus YPL241C, strain CIN2, active compounds read low 0.991 | S. cerevisiae deletion strains, locus YPL256C, strain CLN2, active compounds read low 1.07 | S. cerevisiae deletion strains, locus YPR119W, strain clb2, active compounds read low 0.995 | S. cerevisiae deletion strains, locus YPR141C, strain kar3, active compounds read low 0.98 | S. cerevisiae deletion strains, locus YPR163C, strain tif3, active compounds read low 0.987 | S. cerevisiae deletion strains, locus YPR167C, strain met16, active compounds read low 0.981 | S. cerevisiae deletion strains, strain wtn01, active compounds read low 0.981 | S. cerevisiae strains, strain wild type, active compounds read low 0.995
